Reference: PubChem BioAssay (Tox21)
Calls of active or inactive are those of the source. Unless noted, the call rests on the fitted dose curve; in most records, active means well fitted curve in the direction sought with a large enough effect in the repeat runs; inconclusive means weak or mixed curves; inactive means no such curve, though single readings can be large; an effect the other way counts as inactive or inconclusive.

Columns and labels:
[1] = qHTS assay for small molecules that induce genotoxicity in human embryonic kidney cells expressing luciferase-tagged ATAD5 (AID 651632); further: nearly all actives have a fitted effect of over 15% in size
Procedure, shortened: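 Luminescence read-out: after 16 hr compound exposure at 37C, ATAD5-luciferase HEK293T cells received Amplite, 30 min RT, then CCD imaging. A rise in signal marks genotoxic stress.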

[2] = qHTS assay for small molecules that induce genotoxicity in human embryonic kidney cells expressing luciferase-tagged ATAD5 - cell viability (AID 651634; calls by dose curve; further: nearly all actives have a fitted effect of over 25% in size)
Procedure, shortened: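 HEK293T ATAD5-luc cells, 2,000/well; compound 15.5 hr, 37C/5% CO2; CellTiter-Fluor 30 min, 37C; fluorescence read.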

[3] = qHTS assay for small molecule disruptors of the mitochondrial membrane potential - cell viability (AID 720634; calls by dose curve;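 further: human HepG2 liver cancer cells; series mostly up to about 83 µM; nearly all actives have a fitted effect of over 20% in size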)
Procedure, shortened: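 Luminescence from CellTiter-Glo (ATP content) gave viability in HepG2 cells, read in the same wells as the MMP dye assay after 1 hr compound exposure at 37 C.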

[4] = qHTS assay to test for compound auto fluorescence at 590 nm (red) in HepG2 cells (AID 720674)
Procedure, shortened: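 1 hr compound incubation on HepG2 cells, 37 C, 5% CO2; plate read ex 540 nm / em 590 nm; intensities reported as Rose Bengal sodium equivalents.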

[5] = qHTS assay to test for compound auto fluorescence at 535 nm (green) in HepG2 cells (AID 720675)
[6] = qHTS assay to test for compound auto fluorescence at 460 nm (blue) in HEK293 cells (AID 720678)
Procedure, shortened: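 After cell attachment (4-5 hr, 37C), compounds were pinned onto HEK293 monolayers in 10% dialyzed FBS medium. The blue channel (405/460 nm) was read following overnight culture. Equivalency was calculated against triamterene.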

[7] = qHTS assay to test for compound auto fluorescence at 590 nm (red) in HEK293 cells (AID 720679)
Procedure, shortened: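 Plates of HEK293 cells (10% dialyzed FBS) are treated with 23 nL compound or DMSO vehicle after a 4-5 hr attachment period, incubated overnight at 37C, and read for red fluorescence at 540/590nm.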

[8] = qHTS assay to test for compound auto fluorescence at 535 nm (green) in HEK293 cells (AID 720680)
[9] = qHTS assay to test for compound auto fluorescence at 460 nm (blue) in HEK293 cell free culture (AID 720681)
Procedure, shortened: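 Blue fluorescence (Ex 405/Em 460 nm, triamterene-equivalent) was read immediately after pin transfer of compound or DMSO into medium (DMEM, 10% FBS) without cells.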

[10] = qHTS assay to test for compound auto fluorescence at 535 nm (green) in HEK293 cell free culture (AID 720682)
Procedure, shortened: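 Compounds were pin-transferred into cell-free DMEM with 10% FBS, and green fluorescence was read at excitation 485 nm and emission 535 nm. Intensities were expressed as fluorescein-equivalent values.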

[11] = qHTS assay to test for compound auto fluorescence at 590 nm (red) in HEK293 cell free culture (AID 720683)
Procedure, shortened: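 Red-channel autofluorescence of compounds in culture medium (DMEM, 10% FBS), no cells, measured at 540/590 nm. Rose Bengal sodium is the reference fluorophore for equivalence.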

[12] = qHTS assay to test for compound auto fluorescence at 590 nm (red) in HepG2 cell free culture (AID 720684)
Procedure, shortened: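 Cell-free; medium MEM + 10% FBS; compound or DMSO added by pintool; read Ex 540/Em 590 nm; Rose Bengal sodium as red reference fluorophore.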

[13] = qHTS assay to test for compound auto fluorescence at 460 nm (blue) in HepG2 cell free culture (AID 720685)
Procedure, shortened: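 Cell-free plates of MEM plus 10% FBS received 23 nL compound or DMSO vehicle; blue-channel (405/460 nm) intensity scored against triamterene as reference fluorophore.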

[14] = qHTS assay to test for compound auto fluorescence at 535 nm (green) in HepG2 cell free culture (AID 720686)
[15] = qHTS assay to test for compound auto fluorescence at 460 nm (blue) in HepG2 cells (AID 720687)
Procedure, shortened: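 Blue-channel autofluorescence (Ex/Em 405/460 nm, triamterene-equivalent) was measured after 1 hr compound exposure at 37 C, 5% CO2. Cells were HepG2, plated overnight at 37 C in MEM plus 10% FBS.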

[16] = biological target: Glucocorticoid receptor (Homo sapiens) (UniProt P04150); experiment: qHTS assay to identify small molecule agonists of the glucocorticoid receptor (GR) signaling pathway (AID 720691; active means well fitted activation curve with a large enough effect in the signal ratio in the repeat runs, not every such curve was filed as active; inconclusive means weak or mixed curves, or effect the other way; inactive means no such curve, though single readings can be large or run the other way; the % refers to the signal ratio; further: potency means the concentration at half of the fitted maximal effect)
Sequence of Glucocorticoid receptor (Homo sapiens) (P04150 whole entry, looked up): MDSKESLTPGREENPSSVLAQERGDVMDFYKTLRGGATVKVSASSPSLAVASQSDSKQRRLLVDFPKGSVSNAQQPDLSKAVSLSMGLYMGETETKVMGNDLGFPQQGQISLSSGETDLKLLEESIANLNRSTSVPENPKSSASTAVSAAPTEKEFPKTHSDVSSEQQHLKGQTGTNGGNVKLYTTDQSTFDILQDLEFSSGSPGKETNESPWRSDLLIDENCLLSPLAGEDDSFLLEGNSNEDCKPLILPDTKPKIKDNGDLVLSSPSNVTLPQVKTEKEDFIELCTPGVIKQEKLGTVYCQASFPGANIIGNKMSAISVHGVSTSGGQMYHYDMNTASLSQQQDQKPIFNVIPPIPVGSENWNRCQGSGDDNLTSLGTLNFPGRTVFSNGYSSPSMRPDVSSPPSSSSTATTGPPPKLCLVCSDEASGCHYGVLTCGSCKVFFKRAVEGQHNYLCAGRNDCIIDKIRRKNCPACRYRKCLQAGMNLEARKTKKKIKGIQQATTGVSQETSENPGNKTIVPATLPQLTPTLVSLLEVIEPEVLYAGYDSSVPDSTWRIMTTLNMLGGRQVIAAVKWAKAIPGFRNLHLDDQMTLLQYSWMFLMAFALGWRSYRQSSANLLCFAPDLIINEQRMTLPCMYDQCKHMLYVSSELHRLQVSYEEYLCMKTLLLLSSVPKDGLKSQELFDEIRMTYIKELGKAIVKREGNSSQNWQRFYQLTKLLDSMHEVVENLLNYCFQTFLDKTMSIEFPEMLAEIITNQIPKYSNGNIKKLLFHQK
Procedure, shortened: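 HeLa GR-bla reporter line; cells pre-incubated 4 h, compound in DMSO 18 h at 37 C; LiveBLAzer B/G FRET substrate 2 h RT; fluorescence intensity read-out.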

[17] = biological target: Glucocorticoid receptor (Homo sapiens) (UniProt P04150); experiment: qHTS assay to identify small molecule antagonists of the glucocorticoid receptor (GR) signaling pathway (AID 720692; active means well fitted inhibition curve with a large enough effect in the signal ratio in the repeat runs, not every such curve was filed as active; inconclusive means weak or mixed curves, or effect the other way; inactive means no such curve, though single readings can be large or run the other way; the % refers to the signal ratio)
Procedure, shortened: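 Read-out: beta-lactamase FRET substrate fluorescence, 2 h at room temperature, in HeLa cells stably carrying a GRE-driven bla reporter. Compounds were co-incubated with 5 nM dexamethasone agonist (final) for 18 h at 37 C.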

[18] = qHTS assay for small molecule agonists of the p53 signaling pathway - cell viability (AID 651633; calls by dose curve;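 further: p53RE-bla HCT reporter cells with a stable beta-lactamase p53 reporter; series mostly up to about 83 µM; nearly all actives have a fitted effect of over 30% in size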)
Procedure, shortened: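 Viability counter-read: CellTiter-Glo luminescence (30 min, room temperature) in the same p53RE-bla plates. These plates had been exposed to compounds for 16 h at 37 C.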

[19] = qHTS assay for small molecule disruptors of the mitochondrial membrane potential (AID 720635); further: potency means the concentration at half of the fitted maximal effect
Procedure, shortened: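 Mitochondrial membrane potential tracked with Mito-MPS dye, red aggregates (ex 540/em 590 nm) against green monomers (ex 490/em 535 nm). Compound treatment 1 hr at 37C, dye 30 min in HepG2.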
On the % scale 0 is the no-effect control and ±100 the full control effect.

O=C1CCCCC1C1CCCCC1 (centres undefined)
inactive: Potency [1] | Potency [2] | Potency [3] | outcome [4] | outcome [5] | outcome [6] | outcome [7] | outcome [8] | outcome [9] | outcome [10] | outcome [11] | outcome [12] | outcome [13] | outcome [14] | outcome [15] | Potency [16] | Potency [17]

CC(=O)N(CC(O)CN(C(C)=O)c1c(I)c(C(=O)NCC(O)CO)c(I)c(C(=O)NCC(O)CO)c1I)c1c(I)c(C(=O)NCC(O)CO)c(I)c(C(=O)NCC(O)CO)c1I (centres undefined)
inactive: Potency [18] | Potency [2] | Potency [3] | Potency [19] | fluorescence, relative to Rose Bengal [4] 0.142% [at 18.6 µM] | fluorescence, % of fluorescein control [5] 0.0792% [at 18.6 µM] | fluorescence, % of triamterene [6] 0.0832% [at 18.6 µM] | fluorescence, % of fluorescent control [7] -0.003% [at 18.6 µM] | fluorescence, % of fluorescent control [9] 0.0333% [at 18.6 µM] | activity change [10] -0.0739% [at 18.6 µM] | fluorescence, % of fluorescent control [11] -0.132% [at 18.6 µM] | fluorescence, % of Rose Bengal [12] 0.365% [at 18.6 µM] | fluorescence, % of fluorescein control [14] 0.0651% [at 18.6 µM] | fluorescence, % of fluorescent control [15] -0.0121% [at 18.6 µM] | Potency [16] | Potency [17]

Cc1c(N)cccc1N
inactive: Potency [18] | Potency [2] | Potency [3] | outcome [4] | outcome [5] | outcome [6] | outcome [7] | outcome [9] | outcome [10] | outcome [11] | outcome [12] | outcome [13] | outcome [14] | outcome [15] | Potency [16] | Potency [17]
active: Potency [19] 17.6 µM

Cc1ccc(C)c(N)c1
inactive: Potency [18] | Potency [2] | Potency [3] | outcome [4] | outcome [5] | outcome [6] | outcome [7] | outcome [8] | outcome [9] | outcome [10] | outcome [11] | outcome [12] | outcome [14] | outcome [15] | Potency [16] | Potency [17]

C=O
inactive: Potency [18] | Potency [2] | Potency [3] | outcome [4] | outcome [5] | outcome [6] | outcome [7] | outcome [9] | outcome [10] | outcome [11] | outcome [12] | outcome [13] | outcome [14] | outcome [15]

CCN(CC)CC1CCCCN1CC(=O)N1c2ccccc2C(=O)Nc2cccnc21 (centres undefined)
inactive: Potency [1] | Potency [2] | Potency [3] | Potency [19] | outcome [4] | outcome [5] | outcome [6] | outcome [7] | outcome [9] | outcome [10] | outcome [11] | outcome [12] | outcome [13] | outcome [14] | outcome [15]

CCNCCO
inactive: Potency [1] | Potency [2] | Potency [3] | Potency [19] | outcome [4] | outcome [5] | outcome [6] | outcome [7] | outcome [8] | outcome [9] | outcome [10] | outcome [11] | outcome [12] | outcome [14] | outcome [15] | Potency [16] | Potency [17]

Cc1cc2c(s1)Nc1ccccc1N=C2N1CCN(C)CC1
inactive: Potency [3] | Potency [19] | outcome [4] | outcome [5] | outcome [6] | outcome [7] | outcome [8] | outcome [9] | outcome [10] | outcome [11] | outcome [12] | outcome [13] | outcome [14] | outcome [15] | Potency [16] | Potency [17]

CCCCC(=O)O[C@]1(C(=O)CO)[C@H](C)C[C@H]2[C@@H]3CCC4=CC(=O)C=C[C@]4(C)[C@@]3(F)[C@@H](O)C[C@@]21C
active: Potency [19] 10.6 µM | Potency [16] 0.0043 µM [inconclusive]
inactive: Potency [1] | Potency [2] | outcome [4] | outcome [5] | outcome [6] | outcome [7] | outcome [8] | outcome [9] | outcome [10] | outcome [11] | outcome [12] | outcome [13] | outcome [14] | outcome [15]
